We go through 31 molecules from PubChem BioAssay AID1851 (National Center for Advancing Translational Sciences (NCATS), 2009).

SMILES strings stand for the structures. About 5,100 (32%) of roughly 16,000 compounds were called active. Another 25% or so got no clear call; they are omitted. Calls come from the whole dose curve; as a rule, active = well fitted curve in the direction sought with a large enough effect; inconclusive = small, poorly fitted or top-dose-only effect, or effect the other way; inactive = no such curve, though single readings can be large or run the other way. Some of the results follow.
% is set by controls: 0 for no effect and ±100 for the full control effect.

For this test, the target named is Cytochrome P450 3A4 (Homo sapiens) (UniProt P08684). In words: Cytochrome panel assay with activity outcomes. The conditions noted are these: recombinant CYP, pro-luciferin dealkylation, luminescence, p450-cyp3a4; series mostly up to 57.1 µM.
Chain of Cytochrome P450 3A4 (Homo sapiens) (P08684 whole entry, looked up): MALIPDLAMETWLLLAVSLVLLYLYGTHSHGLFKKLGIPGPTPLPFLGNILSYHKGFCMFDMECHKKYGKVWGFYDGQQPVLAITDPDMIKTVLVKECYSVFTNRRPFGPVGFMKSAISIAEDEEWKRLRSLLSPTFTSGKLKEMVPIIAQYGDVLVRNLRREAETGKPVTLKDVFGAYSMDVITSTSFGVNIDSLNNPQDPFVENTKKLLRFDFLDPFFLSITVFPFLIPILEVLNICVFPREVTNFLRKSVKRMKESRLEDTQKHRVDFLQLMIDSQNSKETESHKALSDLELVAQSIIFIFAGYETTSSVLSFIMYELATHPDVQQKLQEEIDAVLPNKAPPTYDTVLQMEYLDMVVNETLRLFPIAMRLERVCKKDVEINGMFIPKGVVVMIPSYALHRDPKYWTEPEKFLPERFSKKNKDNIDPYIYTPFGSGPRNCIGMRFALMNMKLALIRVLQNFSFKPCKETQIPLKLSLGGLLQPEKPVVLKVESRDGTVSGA
Consider `COc1ccccc1-c1c(C)oc2c(CN3CCN(CCO)CC3)c(O)ccc2c1=O`, for which the AC50 entry is “inactive”.
`NC(=O)c1ccc[n+](CC(=O)OCCC23CC4CC(CC(C4)C2)C3)c1`: the activity, negative = inhibition was -1.21% [at 2.29 µM] (inactive).
Turning to `Cc1cnc(CNc2ccnc(-c3cccc(C#N)c3)n2)cn1`, the AC50 is 12.6 µM (active).
`Cc1cc(NC(=O)CCN2C(=O)C3C4CCC(C4)C3C2=O)c(C)cc1Br` (stereo unspecified): the AC50 is 7.94 µM (active).
For `COC(=O)C/C=C\[C@@H](C)[C@@H](/C=N\O[C@@H](C)c1cn([C@H]2COC[C@H]2O)nn1)NS(=O)(=O)c1ccc(C)cc1`, the AC50 is 3.98 µM (active).
`COc1ncc2ncc(=O)n(CCC#N)c2n1`: the AC50 entry is “inactive”.
For `CCNc1ncc2nc(-c3ccc(F)cc3)c(=O)n(-c3ccccc3)c2n1`, the AC50 entry is “inactive”.
`CC(=O)OC[C@@H]1O[C@@H](O/N=C2/C[C@@H](O)[C@@H](O)[C@@H]3[C@@H]4C(=O)N([C@@H](C)c5ccccc5)C(=O)[C@H]4CC[C@@H]23)[C@H](OC(C)=O)[C@H](OC(C)=O)[C@@H]1OC(C)=O`: the activity, negative = inhibition was -21% [at 11.4 µM] (inactive).
Regarding `Cc1onc(-c2c(F)cccc2Cl)c1C(=O)N[C@@H]1C(=O)N2[C@H]1SC(C)(C)[C@H]2C(=O)O`, the activity, negative = inhibition is -13.2% [at 11.4 µM] (inactive).
On to `CN(C)/C=N/c1ncc(C(=O)c2ccc3ccccc3c2)s1`, for which the AC50 result is “inactive”.
As to `c1ccc(CN2c3ccccc3-c3nc4ccccc4n3C2c2ccccn2)cc1` (stereo unspecified), the AC50 was 3.16 µM (active).
For the molecule `COc1ccc(C(=S)Nc2ccccc2)cc1`, the AC50 was 31.6 µM (active).
Consider `Cc1cc(C)cc(Oc2nn[nH]n2)c1`, for which the AC50 entry is “inactive”.
For `O=C(O)C1(C(=O)O)CCN(S(=O)(=O)c2ccccc2)CC1`, the activity, negative = inhibition is -12.3% [at 11.4 µM] (inactive).
Consider `Cc1cccn2c(=O)c3cc(C(=O)N4COCC4(C)C)n(C)c3nc12`, for which the AC50 result is “inactive”.
As to `Cc1ccc(C)c(C(=O)CN2C(=O)c3ccccc3S2(=O)=O)c1`, the AC50 is 7.94 µM (active).
Consider `N#C/C(=C\c1c[nH]c2ccccc12)C(=O)c1ccc(O)c(O)c1`, for which the AC50 was 7.94 µM (active).
On to `O=S(=O)(c1ccccc1)N1CCC2(CCN(Cc3nccs3)CC2)CC1`, for which the AC50 entry is “inactive”.
Same read-out and setting: with `Cc1ccc(-c2ccc(/C=N/N3C(=O)C4C5C=CC(C6CC56)C4C3=O)o2)c([N+](=O)[O-])c1` (stereo unspecified) the figure was 2.24 µM (active); with `O=C(COC(=O)COc1ccccc1)Nc1ccc(OC(F)(F)F)cc1`, “inactive”.
As to `Cc1[nH]c2ccccc2c1-c1cc(-c2cc(-c3c(C)[nH]c4ccccc34)on2)no1`, the activity, negative = inhibition was -5.38% [at 11.4 µM] (inactive).
Turning to `CCc1nc(SCC(=O)NNC(=O)C2CCCCC2)c2ccccc2n1`, the AC50 result is “inactive”.
For the molecule `N[C@@H](C(=O)O)c1ccc(C(=O)O)cc1`, the AC50 result was “inactive”.
As to `Cc1nn(C)c(Cl)c1NC(=O)OCc1ccc(Cl)cc1Cl`, the AC50 is 14.1 µM (active).
As to `COc1ccc(NC(=O)c2ncn[nH]2)cc1`, the AC50 entry is “inactive”.
With `O=C(Nc1nccs1)C1Cc2ccccc2CN1S(=O)(=O)c1ccc(F)cc1` (stereo unspecified), the AC50 was 3.16 µM (active).
As to `COc1cc2ccc(=O)oc2cc1O`, the AC50 result was “inactive”.
As to `O=C(O)c1sc2cc(C(F)(F)F)cnc2c1-c1ccccc1`, the AC50 entry was “inactive”.
The same measure, in the same setting: the same measure for `COC(=O)CCC(=O)NNC(=O)c1ccc(Br)cc1`: “inactive”; for `COc1ccc(N2CC(C(=O)OCC(=O)c3cccc(OC)c3)CC2=O)cc1` (stereo unspecified): 14.1 µM (active); for `COc1cccc(Sc2cc(N3CCOCC3)nc(-c3ccccc3)n2)c1`: 0.794 µM (active).
